LMP1 NFkB inh: EBV LMP1-driven NF-kappaB luciferase reporter inhibitors, primary screen, cell-based, luminescence, single point; LMP1-induced NF-kappaB luciferase reporter cells; inhibition, % at 12.5 µM; 0.69% of 350,000 active; in the data active = inhibition above about 41%; inconclusive = no clear call, values can overlap the other calls;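 also: 0% = neutral control wells and 100% = reference inhibitor control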
EWS-Fli inh: EWS/Fli-driven NR0B1 reporter inhibitors, primary screen, A673 cells, NR0B1 luciferase, luminescence, MLPCN library; inhibition, % at 12.6 µM; 0.67% of 350,000 active; AID 651661, 2012; viability-normalised;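 active = mean inhibition of at least 50% after viability correction, with every replicate also passing that limit; inconclusive = mean reaches 50% but only one of two replicates passes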;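 also: firefly luciferase signal divided by Alamar Blue viability fluorescence both relative to DMSO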
TWEAK Fn14 block: inhibitors of TWEAK-Fn14 signaling, primary screen, luciferase reporter cells, uHTS | TWEAK-stimulated Fn14 reporter cells, luciferase luminescence, 8 h | inhibition, % at 10 µM | 2% of 360,000 active; in the data active = inhibition above about 50%
TROY signal inh: inhibitors of TROY-driven NF-kB signaling, primary screen, Q293 LMP1-TROYcd cells, NF-kB luciferase, uHTS; Q293 LMP1-TROYcd NF-kB luciferase reporter, 4 h; inhibition, % at 10 µM; 0.98% of 360,000 active;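 active = compounds whose plate-normalised and pattern-corrected inhibition of the luciferase reporter signal at the single screening dose is 50% or more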
LGR2 inh: inhibitors of bursicon-induced LGR2 CRE-luciferase signal, primary screen, cell-based, HEK293, CRE-luciferase reporter, bursicon stimulation | Drosophila bursicon receptor LGR2 (rickets) | inhibition, % at 9.99 µM | bursicon-stimulated, 4 h | AID 720647, 2013 | 0.35% of 380,000 active;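 active = drop in luminescence signal, shown as inhibition above about 50% in the replicate tests, limit read from the data, passing the limit was not always enough; inconclusive = probably only some replicates passing the limit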;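 also: agonist challenge used bursicon conditioned medium at about half maximal strength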
* hit, by the source's call; ? = inconclusive; nt = no result shown; ! = a repeat was not active. Sampled rows, rich in hits. Any-hit rate of the full collection: about 2.6%.

SMILES	LMP1 NFkB inh	EWS-Fli inh	TWEAK Fn14 block	TROY signal inh	LGR2 inh
COc1cc(/C=C2\C(=O)NC(=O)N(c3ccccc3)C2=O)c([N+](=O)[O-])cc1OC	-9.6	6.8	13.1	-18.3	0.1
CC(=O)OC(C)(C)/C=C/C(=O)[C@](C)(O)C1[C@H](O)C[C@@]2(C)C3CC=C4C(C[C@H](O)C(=O)C4(C)C)[C@]3(C)C(=O)C[C@]12C (stereo partly specified)	42.7*	nt	42.4	48.6	nt
N#Cc1cccc(-c2ccc([C@H]3[C@H]4CN(C(=O)Cc5cccnc5)CCCCN4[C@H]3CO)cc2)c1	nt	6.3	nt	nt	-19.9
CC(O)C1C=CC=CC(=O)OC2CC3OC4C5OC5(C)C(O)CC4(COC(=O)C(O)C(C)CCO1)C2(C)C31CO1 (stereo unspecified)	88.3*	29.4	99.0*	85.6*	103.7*
COC(=O)[C@H]1[C@H](CO)[C@H]2Cn3c(ccc(/C=C/c4ccccc4)c3=O)[C@@H]1N2C(=O)C1CC1	nt	22.0	nt	nt	-7.6
COC(=O)c1ccc(NC(=O)CSc2nc3ccc(N4C(=O)C5C6C=CC(C6)C5C4=O)cc3s2)cc1 (stereo unspecified)	14.3	-22.3	91.4*	57.5*	104.0*
c1ccc(CCn2nnnc2CN2CCC(n3nnc4ccccc43)CC2)cc1	5.8	nt	-6.1	-1.2	nt
CC1(C(=O)O)CC12c1ccccc1-c1ccccc12 (stereo unspecified)	74.1*	2.4	1.4	6.9	8.2
CC(C)C[C@H](NC(=O)[C@@H]1CCCN1C(=O)[C@@H](N)Cc1ccc(O)cc1)C(=O)NCC(N)=O	66.4*	-17.4	5.2	-10.2	3.5
Cc1ccc(C[n+]2c(-c3ccc(C)cc3)cc(-c3ccc(C)cc3)cc2-c2ccc(C)cc2)cc1	?	nt	92.5*	42.0	nt
O=C(c1ccccc1)C(CN1CCCC1)c1ccccc1 (stereo unspecified)	73.4*	nt	71.2*	10.5	?
O=C(Cc1ccncc1)N1CCCCN2[C@H](C1)[C@H](c1ccc(C#CC3(O)CCCC3)cc1)[C@@H]2CO	nt	nt	nt	nt	-2.6
Cc1ccc(N2C(=O)NC(=O)/C(=C\C=C\c3ccco3)C2=O)cc1	2.1	55.9*	17.2	2.2	4.3
Nc1cncc(C(=O)O)c1	61.3*!	2.9	-7.5	-0.1	7.4
CN1C(=O)/C(=C/C=C/c2ccco2)C(=O)NC1=S	-29.2	1.6	20.0	13.7	1.4
CN(C)C(=O)On1c(-c2ccccc2)nc2ccc(Cl)cc21	-10.4	nt	1.0	-66.2	nt
CC(C)OC(=O)C1C(c2ccc(I)cc2)CC2CCC1N2C (stereo unspecified)	nt	-3.3	nt	nt	-4.4
O=C(NCCN1CCC2(CC1)C(=O)NCN2c1ccccc1)c1ccc(F)cc1	nt	4.5	nt	nt	5.3
CN1C(=O)NC(=O)/C(=C\C=C\c2ccccc2[N+](=O)[O-])C1=O	nt	66.9*	nt	nt	-3.0
CSCCC(c1nnnn1C1CCCCC1)N1CCC(n2c(=O)[nH]c3ccccc32)CC1 (stereo unspecified)	nt	22.3	14.7	13.5	12.2
C[C@H]1CCC/C=C/C2C[C@H](O)CC2[C@H](O)/C=C/C(=O)O1 (stereo partly specified)	-31.1	nt	56.7*	-63.0	nt
CC(C)(O)/C=C/C(=O)C(C)(O)C1C(O)CC2(C)C3CC=C4C(C=C(O)C(=O)C4(C)C)C3(C)C(=O)CC12C (stereo unspecified)	45.0*	30.0	89.9*	70.1*	87.9*
COC(=O)N1Cc2ccccc2-n2nncc2C1	-3.3	-8.9	12.3	0.5	-18.1
CC1CCOC(=O)C=CC=CC(=O)OC2CC3OC4C5OC5(C)C(O)CC4(COC(=O)C1O)C2(C)C31CO1 (stereo unspecified)	87.0*	22.0	103.2*	85.6*	103.7*
CC(=O)N(C)C1=Nc2ccc(Cl)cc2C(c2ccccc2)=[N+]([O-])C1	70.2*	10.1	17.9	-26.4	7.1
SMILES	LMP1 NFkB inh	EWS-Fli inh	TWEAK Fn14 block	TROY signal inh	LGR2 inh
COc1ccc(CC2C(=O)NC(C)C(=O)N(C)C3C(=O)N(C)C(Cc4ccc(O)c(c4)Oc4ccc(cc4)C3O)C(=O)NC(C)C(=O)NC(C)C(=O)N2C)cc1 (stereo unspecified)	84.6*	43.9	101.8*	86.8*	98.9*
O=C1CCCN1C(=O)c1cncc(Br)c1	-6.0	nt	12.2	6.4	nt
COC(=O)[C@H]1[C@H](CO)[C@H]2Cn3c(ccc(C4=CCCCC4)c3=O)[C@@H]1N2CC1CC1	nt	-73.9	nt	nt	-0.2
CC(C)CC(NC(=O)C1CCCCC1)C(=O)N1CCC2(CC1)OCCO2 (stereo unspecified)	1.1	nt	6.6	-0.7	nt
C[C@@H]1CN([C@@H](C)CO)C(=O)c2c(c3ccccc3n2C)-c2ccccc2CO[C@H]1CN(C)C(=O)Oc1ccccc1	nt	4.0	nt	nt	3.5
NC(N)=N/N=C/c1ccc(N(c2ccccc2)c2ccccc2)cc1	3.9	58.4*	12.2	69.4*	52.0*
CCCN1[C@@H]2c3cccc(=O)n3C[C@H]1[C@H](CO)[C@H]2C(=O)N(C)C	nt	0.0	nt	nt	11.3

Screening results deposited in PubChem BioAssay by several laboratories.
